Activity calls are given as the source filed them. Rule for the calls: active = hit-call score of the fitted dose curve at least 0.9, where 1 is the maximum; inactive = score below 0.9.
Tests used:
[1] = APR_HepG2_P-H2AX_72hr: Apredica 72-hour HepG2 Assay for H2AX Phosphorylation (AID 2282916); details: imaging, actives raise or lower the signal;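 note: phospho-histone H2A.x immunostain intensity per cell marking DNA damage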
How it was run: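 Readout: phospho-H2A.x immunofluorescence (FITC secondary) plus Hoechst nuclear stain, high-content imaging at 20x, six fields/well. HepG2, 72 hr compound exposure, 0.39–200 uM, final DMSO 0.5% v/v. Gain or loss fitted relative to DMSO baseline.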

[2] = APR_HepG2_MitoMembPot_72hr: Apredica 72-hour HepG2 Assay for Mitochondrial Membrane Potential (AID 2282917); details: imaging, actives raise or lower the signal
How it was run: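 HepG2 cells dosed 72 hr with compound at 0.39–200 uM in duplicate, 0.5% v/v DMSO final. Mitochondria stained with 250 nM MitoTracker Red CMXRos for 30 min before formaldehyde fixation, imaged by high-content fluorescence; bidirectional fit versus DMSO.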

[3] = APR_HepG2_MitoticArrest_72hr: Apredica 72-hour HepG2 Assay for Mitotic Arrest (AID 2282918); details: high-content imaging, actives raise or lower the signal
How it was run: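 High-content imaging of fixed human HepG2 cells after 72 h compound exposure (0.39–200 uM, duplicates, 0.5% DMSO); mitotic arrest scored from phospho-histone H3 and nuclear Hoechst staining relative to DMSO.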

[4] = APR_HepG2_MicrotubuleCSK_72hr: Apredica 72-hour HepG2 Assay for Microtubule CSK Stabilty (AID 2282919); details: HepG2 microtubule cytoskeleton, high-content imaging, actives raise or lower the signal
How it was run: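 HepG2, 72 hr cmpd exposure, 0.39–200 uM (10 pts, duplicate), 0.5% DMSO. 3.7% formaldehyde fix, 0.5% Triton perm, anti-alpha-tubulin/Cy5 plus Hoechst. HCS fluorescence intensity; bidirectional fit vs DMSO baseline; taxol as positive control.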

[5] = APR_HepG2_P-H2AX_24hr: Apredica 24-hour HepG2 Assay for H2AX Phosphorylation (AID 2282920); details: high-content imaging, actives raise or lower the signal
How it was run: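 High-content imaging of phospho-histone H2A.x immunofluorescence, nuclei counterstained with Hoechst 33342, in fixed HepG2 cells. Compounds ran 0.39–200 uM in duplicate for 24 h, final DMSO 0.5%. Signal change fitted both directions against DMSO.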

[6] = APR_HepG2_StressKinase_72hr: Apredica 72-hour HepG2 Assay for Stress Kinase (AID 2282921); details: HepG2 stress kinase (phospho-c-Jun) imaging, actives raise or lower the signal
How it was run: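 Phospho-c-Jun immunofluorescence measured by high-content imaging at 20x, six fields per well; bidirectional curve fitting against DMSO as baseline. Dosing: 0.39–200 uM, 72 h, 0.5% DMSO final.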

[7] = APR_HepG2_StressKinase_24hr: Apredica 24-hour HepG2 Assay for Stress Kinase (AID 2282922); details: HepG2 stress kinase (phospho-c-Jun) imaging, actives raise or lower the signal
How it was run: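 Read-out: phospho-c-Jun immunofluorescence (Cy3 secondary) quantified by high-content imaging at 20x, nuclei defined by Hoechst 33342. Human HepG2 liver cells dosed 24 hr, 0.39–200 uM, DMSO 0.5% v/v; gain or loss of signal fitted relative to DMSO.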

[8] = APR_HepG2_p53Act_72hr: Apredica 72-hour HepG2 Assay for p53 Activation (AID 2282923); details: high-content imaging, actives raise or lower the signal;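 note: average cellular p53 protein immunofluorescence intensity in HepG2 cells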
How it was run: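 Readout: p53 immunofluorescence quantified by automated high-content imaging at 20x, six fields per well, nuclei located via Hoechst. Dosing ran 72 hr over ten concentrations from 0.39 to 200 uM; bidirectional curve fitting against DMSO baseline.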

[9] = APR_HepG2_MitoMass_72hr: Apredica 72-hour HepG2 Assay for Mitochondrial Mass (AID 2282924); details: high-content imaging, actives raise or lower the signal;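 note: MitoTracker Red CMXRos stain intensity per cell imaged as mitochondrial mass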
How it was run: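 Read-out: MitoTracker Red fluorescence intensity from automated imaging (20x, six fields per well) in human HepG2 liver cells. Dosing ran 72 hr, 0.39–200 uM, 0.5% DMSO; bidirectional curve fitting versus DMSO baseline.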

[10] = ATG_CRE_CIS: Attagene CIS-FACTORIAL HepG2 Assay for human cAMP Responsive Element (CRE) binding protein 3 (AID 2282926); details: HepG2 CRE cis-reporter, Attagene multiplexed mRNA; actives raise or lower the signal
How it was run: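 Endogenous transcription factor activity read via CRE-regulated reporter transcripts in transfected HepG2 cells. After 24 h exposure, RNA was reverse-transcribed, amplified, fluorescently labelled and sized by capillary electrophoresis; gain or loss fitted against DMSO.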

[11] = molecular target: CCAAT/enhancer-binding protein beta (Homo sapiens) (UniProt P17676); test: ATG_C_EBP_CIS: Attagene CIS-FACTORIAL HepG2 Assay for human CCAAT/Enhancer Binding Protein (C/EBP) beta (AID 2282927); details: HepG2 Attagene cis-factorial transcription factor reporter; actives raise or lower the signal
How it was run: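 HepG2 transiently transfected with multiplexed reporter units under cis-regulatory promoters reporting endogenous C/EBPb activity. After 24 h exposure, reporter mRNA assayed by RT-PCR, fluorescent labelling, HpaI digestion and capillary electrophoresis; bidirectional fitting versus DMSO.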

[12] = ATG_CMV_CIS: Attagene CIS-FACTORIAL HepG2 Assay for human CMV (Internal Marker) (AID 2282928); details: HepG2 CMV promoter reporter, transcription factor profiling; actives raise or lower the signal;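 note: endpoint acts as a background internal control marker rather than a target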
How it was run: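 Bidirectional fits against DMSO are applied to reporter mRNA, read by RT-PCR with capillary electrophoresis, from HepG2 cells exposed 24 h. The endpoint serves as an internal CMV background marker within the cis-factorial reporter panel.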

[13] = ATG_DR4_LXR_CIS: Attagene CIS-FACTORIAL HepG2 Assay for human Liver X Receptor (LXR), DR4 submotif (AID 2282929); details: HepG2 Attagene DR4 cis-reporter, mRNA transcription; actives raise or lower the signal
How it was run: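 After transient transfection with multiplexed cis-promoter reporter units, HepG2 cells received test chemicals for 24 h. Reporter mRNA induction, detected by fluorescence after RT-PCR and capillary electrophoresis, was scored relative to DMSO.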

[14] = molecular target: Aryl hydrocarbon receptor (Homo sapiens) (UniProt P35869); test: ATG_Ahr_CIS: Attagene CIS-FACTORIAL HepG2 Assay for human Aryl Hydrocarbon Receptor (Ahr) (AID 2282930); details: HepG2 AhR cis-factorial reporter transcription; actives raise or lower the signal
How it was run: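 HepG2 cells transiently transfected with cis-element-driven multiplexed reporter units; endogenous AhR activity read as reporter mRNA 24 h after dosing, via RT-PCR, 6-FAM labelling, HpaI digestion and capillary electrophoresis. Bidirectional fit relative to DMSO.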

[15] = ATG_AP_1_CIS: Attagene CIS-FACTORIAL HepG2 Assay for human Activator Protein 1 (AP-1) (AID 2282931); details: HepG2 Attagene cis-factorial AP-1 reporter mRNA; actives raise or lower the signal
How it was run: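 After 24 h incubation with test chemical, RNA from transfected HepG2 cells was reverse-transcribed, amplified, fluorescently labelled and digested before capillary electrophoresis. Reporters were driven by cis-regulatory promoters; activity fitted bidirectionally versus DMSO.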

[16] = ATG_AP_2_CIS: Attagene CIS-FACTORIAL HepG2 Assay for human Activator Protein 2 (AP-2) (AID 2282932); details: HepG2 AP-2 cis-reporter, Attagene transcription factor profiling; actives raise or lower the signal
How it was run: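 Read-out: fluorescent reporter mRNA via RT-PCR and capillary electrophoresis, 24 h post-dose in transiently transfected HepG2. Endogenous factors drive cis-promoter reporters; gain or loss of signal fitted bidirectionally against DMSO.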

[17] = ATG_BRE_CIS: Attagene CIS-FACTORIAL HepG2 Assay for human Bone Morphogenetic Protein (BMP) Response Element (BRE) (AID 2282933); details: HepG2 BMP response element reporter, Attagene transcription factor profiling; actives raise or lower the signal
How it was run: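 After a 24 h chemical treatment, transiently transfected HepG2 cells were lysed for RNA; reporter transcripts were quantified by fluorescent RT-PCR and capillary electrophoresis, normalised to DMSO.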

[18] = molecular target: Transcription factor E2F1 (Homo sapiens) (UniProt Q01094); test: ATG_E2F_CIS: Attagene CIS-FACTORIAL HepG2 Assay for human E2F Transcription Factor 1 (AID 2282935); details: HepG2 Attagene cis-reporter, E2F reporter RNA transcripts; actives raise or lower the signal
How it was run: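 Transient MRTU transfection of HepG2; 24 h compound exposure; RNA → oligo(dT) RT → PCR → FAM label → HpaI cut → CE fluorescence. Gain/loss of signal fit against DMSO.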

[19] = molecular target: Retinoic acid receptor alpha (Homo sapiens) (UniProt P10276); test: ATG_DR5_RAR_CIS: Attagene CIS-FACTORIAL HepG2 Assay for human Retinoic Acid Receptor Alpha (RARE), DR5 submotif (AID 2282934); details: HepG2 Attagene cis-factorial RARE DR5 reporter, mRNA; actives raise or lower the signal;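 for AC50: reporter responds to endogenous RAR alpha beta and gamma in HepG2 not RARA alone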
How it was run: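 HepG2 cells transiently transfected with multiplexed reporter units; DR5 cis-element drives reporter through endogenous transcription factors. After 24 h dosing, reporter mRNA quantified by RT-PCR, fluorescent labeling, HpaI digestion and capillary electrophoresis; bidirectional fitting versus DMSO.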

[20] = APR_HepG2_NuclearSize_72hr: Apredica 72-hour HepG2 Assay for Nuclear Size (AID 2282925); details: high-content imaging, actives raise or lower the signal
How it was run: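 Read-out: nuclear diameter from Hoechst 33342 images (ArrayScan, 20x, six fields/well), via cell-cycle image analysis. HepG2 were dosed 0.39–200 uM for 72 hr in 0.5% DMSO. Bidirectional fit relative to DMSO.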

Measured: AC50

Chain of CCAAT/enhancer-binding protein beta (Homo sapiens) (P17676 whole entry, looked up): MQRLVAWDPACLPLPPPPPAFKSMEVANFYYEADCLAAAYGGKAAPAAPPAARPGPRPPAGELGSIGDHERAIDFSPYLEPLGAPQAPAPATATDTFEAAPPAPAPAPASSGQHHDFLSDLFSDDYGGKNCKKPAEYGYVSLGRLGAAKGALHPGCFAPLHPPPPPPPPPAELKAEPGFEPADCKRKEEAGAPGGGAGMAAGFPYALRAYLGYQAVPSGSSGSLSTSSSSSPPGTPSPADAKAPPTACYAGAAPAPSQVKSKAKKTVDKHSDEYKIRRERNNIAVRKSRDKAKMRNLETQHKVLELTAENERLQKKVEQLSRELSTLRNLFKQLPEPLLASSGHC
Chain of Transcription factor E2F1 (Homo sapiens) (Q01094 whole entry, looked up): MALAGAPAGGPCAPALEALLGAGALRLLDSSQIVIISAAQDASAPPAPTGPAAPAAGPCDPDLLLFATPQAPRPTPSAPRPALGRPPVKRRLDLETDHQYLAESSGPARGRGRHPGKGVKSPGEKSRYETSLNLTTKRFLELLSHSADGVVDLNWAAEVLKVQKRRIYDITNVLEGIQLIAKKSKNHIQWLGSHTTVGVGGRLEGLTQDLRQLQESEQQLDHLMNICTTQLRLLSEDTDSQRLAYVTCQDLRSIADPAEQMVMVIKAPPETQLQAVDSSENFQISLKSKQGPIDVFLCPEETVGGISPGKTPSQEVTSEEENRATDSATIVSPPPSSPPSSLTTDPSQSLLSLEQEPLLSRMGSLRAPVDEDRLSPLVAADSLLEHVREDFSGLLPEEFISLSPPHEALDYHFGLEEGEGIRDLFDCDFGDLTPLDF
Chain of Aryl hydrocarbon receptor (Homo sapiens) (P35869 whole entry, looked up): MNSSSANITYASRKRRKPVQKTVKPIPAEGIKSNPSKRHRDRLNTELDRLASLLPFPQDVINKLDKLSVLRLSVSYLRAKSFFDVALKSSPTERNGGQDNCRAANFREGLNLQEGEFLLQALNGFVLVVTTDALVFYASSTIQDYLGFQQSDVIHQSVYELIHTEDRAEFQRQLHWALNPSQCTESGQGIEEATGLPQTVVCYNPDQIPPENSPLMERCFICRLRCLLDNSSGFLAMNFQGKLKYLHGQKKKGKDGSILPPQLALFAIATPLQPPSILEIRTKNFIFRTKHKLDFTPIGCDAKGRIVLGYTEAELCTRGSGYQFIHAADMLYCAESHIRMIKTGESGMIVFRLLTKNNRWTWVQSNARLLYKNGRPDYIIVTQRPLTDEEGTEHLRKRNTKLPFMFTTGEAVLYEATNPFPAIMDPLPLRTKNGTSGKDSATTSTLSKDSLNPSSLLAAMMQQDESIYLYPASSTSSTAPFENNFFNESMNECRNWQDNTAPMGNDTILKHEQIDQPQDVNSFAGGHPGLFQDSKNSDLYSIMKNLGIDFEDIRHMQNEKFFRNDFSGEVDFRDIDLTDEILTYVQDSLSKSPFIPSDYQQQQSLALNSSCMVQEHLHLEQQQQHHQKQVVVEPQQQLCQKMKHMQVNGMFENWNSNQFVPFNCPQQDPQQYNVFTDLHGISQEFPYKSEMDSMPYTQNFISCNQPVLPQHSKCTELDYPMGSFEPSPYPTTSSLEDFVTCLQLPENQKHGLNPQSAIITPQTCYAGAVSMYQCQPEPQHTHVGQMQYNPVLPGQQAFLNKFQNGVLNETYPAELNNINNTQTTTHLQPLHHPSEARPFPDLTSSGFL
Chain of Retinoic acid receptor alpha (Homo sapiens) (P10276 whole entry, looked up): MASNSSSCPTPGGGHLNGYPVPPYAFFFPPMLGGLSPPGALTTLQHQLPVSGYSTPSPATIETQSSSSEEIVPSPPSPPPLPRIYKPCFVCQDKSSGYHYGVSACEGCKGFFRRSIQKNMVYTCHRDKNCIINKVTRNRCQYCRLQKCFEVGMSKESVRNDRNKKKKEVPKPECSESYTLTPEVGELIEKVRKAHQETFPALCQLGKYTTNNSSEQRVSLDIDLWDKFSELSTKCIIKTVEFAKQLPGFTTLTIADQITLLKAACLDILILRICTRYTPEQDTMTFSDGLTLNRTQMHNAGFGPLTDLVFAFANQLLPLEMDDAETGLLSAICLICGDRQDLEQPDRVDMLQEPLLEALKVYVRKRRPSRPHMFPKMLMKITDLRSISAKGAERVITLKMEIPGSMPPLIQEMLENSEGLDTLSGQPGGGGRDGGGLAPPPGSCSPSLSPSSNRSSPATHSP

CCC(=NOC/C=C/Cl)C1=C(O)CC(C2CCOCC2)CC1=O (stereo not drawn)
not listed: [19] | [20]
inactive: all other assays above

COc1ccc(C(=CC(=O)N2CCOCC2)c2ccc(Cl)cc2)cc1OC
active: [10] 10.9 µM | [11] 5.02 µM | [12] 2.48 µM | [17] 11.9 µM
not listed: [20]
inactive: all other assays above

CCOP(=O)(NC(C)C)Oc1ccc(SC)c(C)c1 (stereo not drawn)
active: [2] 50.5 µM | [19] 14.2 µM
not listed: [17] | [20]
inactive: all other assays above

CC(C)N(C(=O)SCC(Cl)=C(Cl)Cl)C(C)C
active: [4] 99.5 µM | [10] 15.6 µM | [11] 10.8 µM | [19] 29.1 µM
not listed: [14]
inactive: all other assays above

COc1cccc(C(=O)NN(C(=O)c2cc(C)cc(C)c2)C(C)(C)C)c1C
active: [13] 50 µM | [16] 13.1 µM
inactive: all other assays above

CCCCOC(=O)[C@@H](C)Oc1ccc(Oc2ccc(C#N)cc2F)cc1
not listed: [17] | [19] | [20]
inactive: all other assays above

O=c1ccc(=O)[nH][nH]1
not listed: [7] | [19]
inactive: all other assays above

CNC(=O)ON=C(SC)C(=O)N(C)C
active: [9] 87.8 µM | [10] 17.4 µM | [15] 50 µM
inactive: all other assays above

CC(COc1ccc(Oc2ccccc2)cc1)Oc1ccccn1 (stereo not drawn)
active: [4] 82.3 µM | [11] 13.4 µM | [15] 19.1 µM
not listed: [17]
inactive: all other assays above

CCCOCC(=Nc1ccc(Cl)cc1C(F)(F)F)n1ccnc1
active: [12] 7 µM | [13] 1.39 µM | [19] 0.295 µM
not listed: [20]
inactive: all other assays above

C#CC(C)(C)NC(=O)c1cc(Cl)cc(Cl)c1
active: [10] 29 µM | [11] 20.5 µM | [12] 39.3 µM | [17] 22.5 µM
not listed: [20]
inactive: all other assays above

COP(=O)(OC)OC(Br)C(Cl)(Cl)Br (stereo not drawn)
active: [5] 33.4 µM | [7] 32.5 µM
not listed: [8] | [17] | [20]
inactive: all other assays above
